Mot1-301 SUMO: blocks SUMOylation pathway, rescuing yeast Mot1-301 growth. S. cerevisiae Mot1-301 growth rescue, ATP luminescence, 38.5C; percent above DMSO median, 100 means doubled. growth rescue, % at 18.8 µM. actives 1% (n = 320,000);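 active = every valid replicate shows activation above 250% relative to neutral control wells; inactive = the rest, any valid replicate at or below 250%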
A1 inh: inhibitors of the anti-apoptotic protein A1, read as caspase activation; MEF A1-2A-BIM cells, Caspase-Glo 3/7 luminescence, 3 h; percent of clofoctol response, vehicle zero; caspase activation, % (concentration not given with the values); actives 0.066% (n = 330,000); AID 2462;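 active = over half of replicate activation scores above 10%, or exactly half above 10 with the replicate mean above 10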
Efflux pump inh: antifungal efflux pump inhibition, Nile Red retention | S. cerevisiae Candida pump triplex | inhibition, % at 10 µM | actives 0.44% (n = 330,000);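 active = plate passing quality check with inhibition over a set limit, or well fluorescence over plate mean plus 4 SD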;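 also: Nile Red retained in pooled yeast measured as flow cytometry median fluorescence; higher means more Nile Red kept so more efflux inhibition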
AHR activator: activators of human aryl hydrocarbon receptor; P35869; AHR-responsive luciferase reporter cells, luminescence; activation, % at 5 µM; actives 2.5% (n = 320,000); AID 2796; in the data active = activation above about 47%
VLA-4 inh: inhibition in a human VLA-4 binding assay; VLA-4 expressing cells, ligand binding flow cytometry; P13612; actives 0.2% (n = 330,000); inhibition, % (about 7 µM as worked out from the volumes in the protocol); in the data active = inhibition above about 50%
ALR inh: blocks human ALR sulfhydryl oxidase activity; P55789; purified ALR, DTT oxidation, H2O2 HRP-luminol luminescence; inhibition, % (concentration not given with the values); actives 3.8% (n = 290,000); AID 485317;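 active = mean replicate inhibition above about 79%, with every replicate also reaching it, limit read from the data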
Cmpd fluor yeast: flagged as fluorescent in efflux inhibitor counter-screen | shares compounds with Efflux pump inh | S. cerevisiae AD/pABC3, compound fluorescence, flow cytometry | fluorescence ratio to DMSO, % at 10 µM | actives 4% (n = 1,700);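 active = fluorescence ratio to DMSO above its plate's cutoff, the plate mean ratio plus 5 SD, cut at about 210% in these data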;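 also: unstained yeast with no Nile Red so the signal is compound autofluorescence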
CaMdr1 efflux inh: inhibitors of Candida albicans Mdr1 efflux pump; shares compounds with Efflux pump inh; S. cerevisiae AD/CaMDR1, Nile Red efflux, flow cytometry; inhibition, % at 10 µM; actives 1% (n = 1,700); AID 588518; in the data active = inhibition above about 26%;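 also: higher means more Nile Red retained so more efflux inhibition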
Cdr2 pump inh: Candida Cdr2 efflux pump inhibition | shares compounds with Efflux pump inh | S. cerevisiae AD/CaCDR2, Nile Red retention, flow cytometry | Nile Red retention ratio vs DMSO, % at 10 µM | actives 4% (n = 1,700) | AID 588520; in the data active = Nile Red retention ratio vs DMSO above about 190%;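 also: higher ratio means more blocking of Cdr2 efflux of the dye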
Cdr1 pump inh: blocks the Candida albicans Cdr1 efflux pump in yeast. shares compounds with Efflux pump inh. S. cerevisiae AD/CaCDR1, Nile Red efflux, flow cytometry. inhibition, % at 10 µM. actives 1% (n = 1,700). AID 588522;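 active = inhibition above the screen-wide mean plus twice its standard deviation, cut at about 32% in these data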
Hits are given with their value; . = inactive; / = not tested or not shown; ! = not confirmed by another sample. Hits are enriched below; roughly 7.2% of the tested compounds scored in any of these assays.

SMILES	Mot1-301 SUMO	A1 inh	Efflux pump inh	AHR activator	VLA-4 inh	ALR inh	Cmpd fluor yeast	CaMdr1 efflux inh	Cdr2 pump inh	Cdr1 pump inh
COc1cccc(NC(=O)N2CCC3(CC2)OCCO3)c1	.	.	.	.	.	.	/	/	/	/
C=CC1CN2CCC1CC2c1[nH]c2ccccc2c1CCO (stereo not drawn)	.	.	13	.	.	.	.	.	.	.
Nc1ccc2ccc3cccc[n+]3c2c1	.	.	3.8	.	.	.	272	.	185	.
CCN(CC)C(=O)c1ccc(NC(=O)c2cc(S(=O)(=O)N3CCCCCC3)ccc2OC)cc1	.	.	.	.	.	.	/	/	/	/
CC1=CC(=O)OC2CC3OC4C[C@@H](C)C5OC6CC7O[C@]8(C)C/C=C\C9OC%10CC%11OC(CC(C)CO)CC(O)[C@]%11(C)OC%10CC9OC8C[C@]7(C)O[C@]6(C)CCC5OC4C[C@]3(C)OC12 (stereo partly drawn)	.	.	1.4	.	.	.	.	.	.	.
